Laboratory results: ChEMBL document CHEMBL2218924, “A broad activity screen in support of a chemogenomic map for kinase signalling research and drug discovery” (Biochem J, 2013)

Assays:
[1] = biological target: T1, Ephrin type-B receptor 1 (Homo sapiens) (UniProt P54762); settings: at 10 µM
T1 sequence (whole entry): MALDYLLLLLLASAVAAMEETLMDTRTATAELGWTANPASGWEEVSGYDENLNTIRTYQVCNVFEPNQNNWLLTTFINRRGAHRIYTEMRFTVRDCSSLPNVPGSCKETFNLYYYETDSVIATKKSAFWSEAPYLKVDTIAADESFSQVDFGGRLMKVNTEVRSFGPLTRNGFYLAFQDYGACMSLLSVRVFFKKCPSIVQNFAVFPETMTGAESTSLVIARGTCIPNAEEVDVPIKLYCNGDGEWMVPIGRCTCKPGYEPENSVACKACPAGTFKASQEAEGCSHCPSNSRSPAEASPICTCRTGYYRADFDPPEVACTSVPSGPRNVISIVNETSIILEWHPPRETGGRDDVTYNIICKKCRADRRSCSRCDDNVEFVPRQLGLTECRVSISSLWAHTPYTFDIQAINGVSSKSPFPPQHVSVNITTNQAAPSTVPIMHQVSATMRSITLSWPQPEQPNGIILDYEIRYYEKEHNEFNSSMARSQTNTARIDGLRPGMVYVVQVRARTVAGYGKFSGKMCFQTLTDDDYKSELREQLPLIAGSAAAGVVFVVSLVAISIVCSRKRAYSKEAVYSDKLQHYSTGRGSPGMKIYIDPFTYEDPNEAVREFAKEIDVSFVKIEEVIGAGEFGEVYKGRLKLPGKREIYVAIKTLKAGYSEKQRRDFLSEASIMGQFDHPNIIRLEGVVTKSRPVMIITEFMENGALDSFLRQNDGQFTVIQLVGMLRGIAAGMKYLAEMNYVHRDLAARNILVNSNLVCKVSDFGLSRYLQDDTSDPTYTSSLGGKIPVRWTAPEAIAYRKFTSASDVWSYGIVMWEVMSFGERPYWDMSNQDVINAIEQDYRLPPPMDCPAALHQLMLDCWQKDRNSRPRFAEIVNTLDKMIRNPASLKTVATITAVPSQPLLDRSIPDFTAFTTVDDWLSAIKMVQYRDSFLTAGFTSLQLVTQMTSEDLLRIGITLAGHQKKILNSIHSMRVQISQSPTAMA

[2] = biological target: T2, Ephrin type-B receptor 2 (Homo sapiens) (UniProt P29323); settings: at 1 µM
T2 sequence (whole entry): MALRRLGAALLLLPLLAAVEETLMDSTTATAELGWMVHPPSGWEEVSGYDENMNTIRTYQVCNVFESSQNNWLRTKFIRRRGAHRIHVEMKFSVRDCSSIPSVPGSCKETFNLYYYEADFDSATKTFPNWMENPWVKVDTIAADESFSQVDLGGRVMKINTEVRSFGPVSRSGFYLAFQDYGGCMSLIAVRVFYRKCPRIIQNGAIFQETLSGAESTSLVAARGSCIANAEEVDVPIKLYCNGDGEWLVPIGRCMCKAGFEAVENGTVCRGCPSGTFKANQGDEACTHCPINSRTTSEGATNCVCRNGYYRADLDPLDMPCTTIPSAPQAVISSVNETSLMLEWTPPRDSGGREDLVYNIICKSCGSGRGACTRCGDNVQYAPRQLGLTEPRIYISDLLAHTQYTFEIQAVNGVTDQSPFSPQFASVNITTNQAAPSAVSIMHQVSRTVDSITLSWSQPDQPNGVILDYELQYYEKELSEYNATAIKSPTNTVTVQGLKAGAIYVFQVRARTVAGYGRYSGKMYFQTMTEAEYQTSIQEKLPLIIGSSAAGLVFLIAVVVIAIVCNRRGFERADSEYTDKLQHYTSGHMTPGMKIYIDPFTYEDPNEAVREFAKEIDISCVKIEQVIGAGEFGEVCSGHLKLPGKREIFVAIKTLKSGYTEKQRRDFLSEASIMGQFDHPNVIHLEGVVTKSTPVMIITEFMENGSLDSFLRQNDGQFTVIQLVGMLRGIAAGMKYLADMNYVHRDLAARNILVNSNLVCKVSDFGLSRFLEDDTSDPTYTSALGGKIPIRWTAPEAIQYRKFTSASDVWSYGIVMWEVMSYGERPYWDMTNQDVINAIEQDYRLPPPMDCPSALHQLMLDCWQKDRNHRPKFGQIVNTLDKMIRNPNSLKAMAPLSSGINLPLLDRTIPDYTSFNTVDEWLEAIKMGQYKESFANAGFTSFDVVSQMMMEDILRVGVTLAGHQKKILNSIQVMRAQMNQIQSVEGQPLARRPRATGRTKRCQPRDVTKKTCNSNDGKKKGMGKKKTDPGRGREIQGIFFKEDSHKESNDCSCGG

[3] = biological target: T2, Ephrin type-B receptor 2 (Homo sapiens); settings: at 10 µM
[4] = biological target: T3, Ephrin type-B receptor 3 (Homo sapiens) (UniProt P54753); settings: at 1 µM
T3 sequence (whole entry): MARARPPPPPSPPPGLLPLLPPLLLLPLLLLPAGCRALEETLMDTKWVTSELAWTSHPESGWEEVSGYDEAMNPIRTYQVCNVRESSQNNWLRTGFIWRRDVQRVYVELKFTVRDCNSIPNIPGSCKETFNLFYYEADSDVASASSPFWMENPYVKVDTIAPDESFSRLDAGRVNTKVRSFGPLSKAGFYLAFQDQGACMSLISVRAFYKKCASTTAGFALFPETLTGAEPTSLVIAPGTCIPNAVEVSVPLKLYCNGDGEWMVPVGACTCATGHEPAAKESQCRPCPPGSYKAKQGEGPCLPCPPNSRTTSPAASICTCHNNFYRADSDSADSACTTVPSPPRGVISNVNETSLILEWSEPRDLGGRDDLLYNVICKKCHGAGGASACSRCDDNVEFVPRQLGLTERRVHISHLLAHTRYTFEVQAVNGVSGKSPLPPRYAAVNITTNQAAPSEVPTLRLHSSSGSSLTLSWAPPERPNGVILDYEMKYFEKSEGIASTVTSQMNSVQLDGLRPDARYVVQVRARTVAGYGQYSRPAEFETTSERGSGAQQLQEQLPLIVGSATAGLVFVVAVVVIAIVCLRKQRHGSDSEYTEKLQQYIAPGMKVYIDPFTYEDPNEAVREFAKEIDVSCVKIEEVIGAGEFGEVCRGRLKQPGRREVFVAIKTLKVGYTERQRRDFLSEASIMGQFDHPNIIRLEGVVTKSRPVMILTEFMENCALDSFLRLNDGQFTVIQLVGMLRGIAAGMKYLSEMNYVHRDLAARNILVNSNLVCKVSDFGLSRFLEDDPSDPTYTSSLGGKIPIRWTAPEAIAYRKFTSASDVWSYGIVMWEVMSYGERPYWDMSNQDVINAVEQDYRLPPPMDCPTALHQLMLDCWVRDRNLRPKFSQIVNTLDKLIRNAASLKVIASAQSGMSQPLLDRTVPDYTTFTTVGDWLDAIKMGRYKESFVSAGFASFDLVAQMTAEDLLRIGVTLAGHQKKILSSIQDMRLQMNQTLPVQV

[5] = biological target: T3, Ephrin type-B receptor 3 (Homo sapiens); settings: at 10 µM
[6] = biological target: T4, Ephrin type-B receptor 4 (Homo sapiens) (UniProt P54760); settings: at 1 µM
T4 sequence (whole entry): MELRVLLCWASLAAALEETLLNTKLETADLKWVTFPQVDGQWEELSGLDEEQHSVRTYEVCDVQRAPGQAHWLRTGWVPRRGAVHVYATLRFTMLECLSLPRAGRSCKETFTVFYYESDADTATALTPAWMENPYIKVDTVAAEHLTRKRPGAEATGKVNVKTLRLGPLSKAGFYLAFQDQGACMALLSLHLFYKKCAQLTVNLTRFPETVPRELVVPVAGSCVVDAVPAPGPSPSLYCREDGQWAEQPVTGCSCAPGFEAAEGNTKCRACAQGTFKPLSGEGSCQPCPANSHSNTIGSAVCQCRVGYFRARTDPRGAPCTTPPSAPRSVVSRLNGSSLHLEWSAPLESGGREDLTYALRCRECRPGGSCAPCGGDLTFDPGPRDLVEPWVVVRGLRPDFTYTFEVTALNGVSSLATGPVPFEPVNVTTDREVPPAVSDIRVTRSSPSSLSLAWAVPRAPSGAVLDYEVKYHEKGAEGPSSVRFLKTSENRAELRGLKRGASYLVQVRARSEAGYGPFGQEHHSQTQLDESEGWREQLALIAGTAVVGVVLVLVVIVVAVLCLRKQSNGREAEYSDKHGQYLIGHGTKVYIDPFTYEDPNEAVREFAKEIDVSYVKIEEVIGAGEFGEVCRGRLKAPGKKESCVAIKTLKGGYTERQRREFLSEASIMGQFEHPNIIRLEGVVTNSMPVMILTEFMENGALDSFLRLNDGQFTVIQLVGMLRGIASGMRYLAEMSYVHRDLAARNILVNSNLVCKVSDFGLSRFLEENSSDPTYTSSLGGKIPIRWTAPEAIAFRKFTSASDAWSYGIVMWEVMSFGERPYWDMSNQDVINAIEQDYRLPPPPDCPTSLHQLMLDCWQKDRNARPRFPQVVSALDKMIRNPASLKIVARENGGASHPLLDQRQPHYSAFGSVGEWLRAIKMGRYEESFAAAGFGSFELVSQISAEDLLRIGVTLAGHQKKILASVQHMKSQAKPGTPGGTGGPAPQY

[7] = biological target: T4, Ephrin type-B receptor 4 (Homo sapiens); settings: at 10 µM
[8] = biological target: Receptor tyrosine-protein kinase erbB-4 (Homo sapiens) (UniProt Q15303); settings: at 1 µM
[9] = biological target: Receptor tyrosine-protein kinase erbB-4 (Homo sapiens) (UniProt Q15303); settings: at 10 µM
[10] = biological target: Focal adhesion kinase 1 (Homo sapiens) (UniProt Q05397); settings: at 1 µM
Focal adhesion kinase 1 (Homo sapiens), sequence (Q05397 2-1052 limits assumed): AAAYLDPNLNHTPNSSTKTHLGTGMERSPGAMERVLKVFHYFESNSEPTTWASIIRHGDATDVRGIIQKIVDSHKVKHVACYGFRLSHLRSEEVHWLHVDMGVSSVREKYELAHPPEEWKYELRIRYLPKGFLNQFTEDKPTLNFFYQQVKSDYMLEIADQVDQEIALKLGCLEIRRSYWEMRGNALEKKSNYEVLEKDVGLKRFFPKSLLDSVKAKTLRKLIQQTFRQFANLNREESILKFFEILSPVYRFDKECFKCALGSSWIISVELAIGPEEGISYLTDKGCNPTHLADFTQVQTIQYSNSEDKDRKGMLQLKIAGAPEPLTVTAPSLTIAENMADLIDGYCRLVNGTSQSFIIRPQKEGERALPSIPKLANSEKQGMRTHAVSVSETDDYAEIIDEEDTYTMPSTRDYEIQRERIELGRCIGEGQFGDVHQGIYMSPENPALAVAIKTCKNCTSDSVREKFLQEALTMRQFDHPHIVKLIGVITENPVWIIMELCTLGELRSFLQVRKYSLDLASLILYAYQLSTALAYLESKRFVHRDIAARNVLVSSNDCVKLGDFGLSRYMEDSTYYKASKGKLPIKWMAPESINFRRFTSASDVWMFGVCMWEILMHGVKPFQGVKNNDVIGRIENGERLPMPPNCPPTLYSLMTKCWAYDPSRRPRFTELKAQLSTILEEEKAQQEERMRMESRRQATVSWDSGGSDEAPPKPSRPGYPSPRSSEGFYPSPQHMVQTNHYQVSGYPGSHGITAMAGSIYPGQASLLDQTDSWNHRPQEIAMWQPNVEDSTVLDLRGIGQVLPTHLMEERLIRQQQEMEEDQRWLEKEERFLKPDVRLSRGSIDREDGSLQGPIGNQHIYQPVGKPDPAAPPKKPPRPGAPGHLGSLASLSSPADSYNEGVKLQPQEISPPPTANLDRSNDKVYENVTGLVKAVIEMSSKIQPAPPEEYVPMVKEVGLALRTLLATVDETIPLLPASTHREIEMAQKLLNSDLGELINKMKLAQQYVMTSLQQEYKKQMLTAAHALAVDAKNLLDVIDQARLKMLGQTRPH

Receptor tyrosine-protein kinase erbB-4 (Homo sapiens), sequence (Q15303 whole entry): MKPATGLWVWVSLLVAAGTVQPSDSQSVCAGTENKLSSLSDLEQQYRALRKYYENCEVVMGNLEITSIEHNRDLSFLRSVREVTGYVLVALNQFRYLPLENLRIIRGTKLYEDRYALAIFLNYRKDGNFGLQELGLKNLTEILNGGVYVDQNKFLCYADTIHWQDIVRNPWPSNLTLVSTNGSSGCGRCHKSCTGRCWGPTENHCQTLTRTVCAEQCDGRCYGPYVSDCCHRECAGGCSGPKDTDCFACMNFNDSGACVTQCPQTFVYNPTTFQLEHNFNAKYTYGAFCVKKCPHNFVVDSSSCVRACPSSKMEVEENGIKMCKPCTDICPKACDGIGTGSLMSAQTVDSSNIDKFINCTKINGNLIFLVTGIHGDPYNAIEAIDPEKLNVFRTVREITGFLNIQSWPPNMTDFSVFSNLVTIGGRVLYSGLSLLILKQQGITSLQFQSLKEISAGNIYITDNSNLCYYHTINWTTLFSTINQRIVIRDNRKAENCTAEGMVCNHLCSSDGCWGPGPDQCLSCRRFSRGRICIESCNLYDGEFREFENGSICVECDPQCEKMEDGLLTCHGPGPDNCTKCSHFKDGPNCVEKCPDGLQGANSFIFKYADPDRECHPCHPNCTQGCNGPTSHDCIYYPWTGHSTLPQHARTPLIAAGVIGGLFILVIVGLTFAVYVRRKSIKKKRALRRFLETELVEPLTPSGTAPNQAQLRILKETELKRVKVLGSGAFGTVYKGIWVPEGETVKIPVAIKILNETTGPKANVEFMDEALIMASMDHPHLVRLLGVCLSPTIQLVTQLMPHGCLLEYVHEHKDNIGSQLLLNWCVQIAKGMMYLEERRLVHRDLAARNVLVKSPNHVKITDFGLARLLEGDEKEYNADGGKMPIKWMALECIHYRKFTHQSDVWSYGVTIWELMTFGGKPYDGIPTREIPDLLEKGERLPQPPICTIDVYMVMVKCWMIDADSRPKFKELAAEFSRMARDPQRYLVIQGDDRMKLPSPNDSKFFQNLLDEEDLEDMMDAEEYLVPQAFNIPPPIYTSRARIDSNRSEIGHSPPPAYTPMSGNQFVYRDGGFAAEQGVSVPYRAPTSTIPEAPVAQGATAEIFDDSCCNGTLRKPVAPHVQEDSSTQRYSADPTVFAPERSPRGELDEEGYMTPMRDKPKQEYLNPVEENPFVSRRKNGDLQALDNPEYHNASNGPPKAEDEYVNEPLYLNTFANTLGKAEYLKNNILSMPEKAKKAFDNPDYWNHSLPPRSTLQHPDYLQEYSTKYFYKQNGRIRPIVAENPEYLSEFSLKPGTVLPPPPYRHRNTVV

`Nc1ncnc2c1c(-c1ccc(Oc3ccccc3)cc1)cn2C1CCCC1` was tested, and the residual activity [1] was 70%, the residual activity [2] was 108% and the residual activity [3] was 101%. For the same compound, the residual activity [4] was 104% (inactive), the residual activity [5] was 117% and the residual activity [6] was 99%. For the same compound, the residual activity [7] was 89%, the residual activity [8] was 0% and the residual activity [9] was -4%. It also gave a residual activity [10] of 116%.
